The record followed here is PubChem BioAssay (NCATS).

Records with an inconclusive call do not appear. Entries that show only a call come without a potency. Activity calls are given as the source filed them. The call rests on the fitted dose curve; in most records, active means well fitted inhibition curve with a large enough effect; inconclusive means small, poorly fitted or top-dose-only effect; inactive means flat fitted curve, though single readings scatter.

This test deals with CRL-7250. The test is described as follows: qHTS assay to identify novel small-molecules to repurpose for Merkel cell carcinoma treatment (AID 1296009). Further: nearly all actives have a fitted effect of over 60% in size. The note with it: MCC and control cell lines, CellTiter-Glo viability, 72 h; series mostly up to 92 µM. In short, it runs like this:
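Dose-response viability screen; 72 hr exposure at 37 degree celsius; CellTiter-Glo added, 10 min room temperature, luminescence read; RLUs scaled between no-cell and DMSO wells.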
Consider `CN1CCc2cc(Cl)c(O)cc2[C@@H](c2cccc3c2OCC3)C1`, for which the Potency result is “inactive”.
Same read-out and setting: the entry for `CO[C@H]1c2cc(C(C)C)c(O)c(O)c2[C@@]23CCCC(C)(C)C2[C@@H]1OC3=O` (some centres undefined) is “inactive”.
For `CC1CCC2(CO)C(C(=O)O)=CCCC2C1(C)CCc1ccoc1` (centres undefined), the Potency result was “inactive”.
With `CC(=O)NC(C(=O)OC1CCC(C)(C)C2CC=C3C(=O)OCC3C12C)C(C)C` (centres undefined), the Potency entry was “inactive”.
Still for that read-out and setting: the entry for `CCc1cc2c(cc1CC)CC(NCC(O)c1ccc(O)c3[nH]c(=O)ccc13)C2` (centres undefined) is “inactive”.
Turning to `CC1CC(=O)C2=C(O1)OC1(C)CCC3C(C)(C)C4OC4C(=O)C3(C)C1C2` (centres undefined), the Potency result was “inactive”.
For `C=CC(C)(CC/C=C(\C)C(=O)OC)OC1OC(COC(=O)CC(C)(O)CC(=O)O)C(OC2OC(CO)C(O)C(O)C2O)C(O)C1O` (centres undefined), the Potency entry was “inactive”.
Take `O=C(Nc1ccccc1)N1CCN(Cc2ccc3ccccc3n2)CC1`: the Potency entry was “inactive”.
Still for that read-out and setting: the entry for `COc1ccc(/C=C/C(N)=O)cc1OC` is “inactive”; for `CC1(C)CCCC2(C)C=C(C(=O)O)C(O)CC12` (centres undefined) it is “inactive”; for `COc1ccc2c(c1)O[C@H](O[C@@H]1O[C@H](CO)[C@@H](O)[C@H](O)[C@H]1O)C(=O)N2` it is “inactive”.
With `CC/C=C\CC1C(CC(=O)O)CCC1OC1OC(CO)C(O)C(O)C1O` (centres undefined), the Potency result is “inactive”.
Consider `COC(=O)[C@@H](NC(=O)[C@H](CC(C)C)NC(=O)N(Cc1ccccc1)C[C@@H](O)[C@H](Cc1ccccc1)NC(=O)OC(C)(C)C)C(C)C`, for which the outcome is “inactive [at 9.27 µM]”.
The same measure, in the same setting: the entry for `CC(=O)OC[C@@]12[C@H](O)C[C@]3(C)C(=CCC4[C@@]5(C)CC[C@H](O[C@@H]6O[C@H](C(=O)O)[C@@H](O[C@@H]7O[C@H](CO)[C@@H](O)[C@H](O)[C@H]7O)[C@H](O)[C@H]6O[C@@H]6O[C@H](CO)[C@@H](O)[C@H](O)[C@H]6O)[C@](C)(CO)C5CC[C@]43C)[C@@H]1CC(C)(C)[C@@H](OC(C)=O)[C@@H]2O` (some centres undefined) is “inactive [at 9.27 µM]”.
